From PubChem BioAssay
Sfp PPTase inh – Sfp phosphopantetheinyl transferase inhibition; Biochemical Sfp PPTase activity, qHTS; Potency, µM, hits mostly inhibitors; Q9F4F7; actives 3.5% (n = 310,000);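 also: the enzyme is Sfp with the accession as filed and its product quenches rhodamine fluorescence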
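Compounds were incubated with enzyme (final 15 nM) for 15 min at room temperature before substrate addition started the reaction. Fluorescence at 525 nm excitation, 598 nm emission was recorded immediately and after 30 minutes.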
HP1b binding inh – HP1-beta chromodomain-methylated histone interaction inhibition. Potency, µM (highest dose often 114 µM), actives largely listed as inhibitors. P83916. AlphaScreen HP1-beta / biotin-H3K9me3 peptide binding. actives 0.56% (n = 390,000); also: nearly all actives have a fitted effect of over 70% in size
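Compound inhibition of the preformed complex between 50 nM HP1-beta and 50 nM biotinylated H3K9me3 peptide was read by AlphaScreen. Buffer was PBS pH 7.4 with 0.01% Tween-20. Incubations ran 30 min at room temperature, with 10 ug/mL donor/acceptor beads.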
JMJD2A Tudor – inhibitors of human JMJD2A Tudor domain; AlphaScreen JMJD2A-Tudor / H3K4me3 peptide binding; Potency, µM (series often up to 114 µM), actives largely listed as inhibitors; actives 4.4% (n = 390,000); also: nearly all actives have a fitted effect of over 50% in size
Target sequence (O75164 whole entry, looked up, the tested form may be a part): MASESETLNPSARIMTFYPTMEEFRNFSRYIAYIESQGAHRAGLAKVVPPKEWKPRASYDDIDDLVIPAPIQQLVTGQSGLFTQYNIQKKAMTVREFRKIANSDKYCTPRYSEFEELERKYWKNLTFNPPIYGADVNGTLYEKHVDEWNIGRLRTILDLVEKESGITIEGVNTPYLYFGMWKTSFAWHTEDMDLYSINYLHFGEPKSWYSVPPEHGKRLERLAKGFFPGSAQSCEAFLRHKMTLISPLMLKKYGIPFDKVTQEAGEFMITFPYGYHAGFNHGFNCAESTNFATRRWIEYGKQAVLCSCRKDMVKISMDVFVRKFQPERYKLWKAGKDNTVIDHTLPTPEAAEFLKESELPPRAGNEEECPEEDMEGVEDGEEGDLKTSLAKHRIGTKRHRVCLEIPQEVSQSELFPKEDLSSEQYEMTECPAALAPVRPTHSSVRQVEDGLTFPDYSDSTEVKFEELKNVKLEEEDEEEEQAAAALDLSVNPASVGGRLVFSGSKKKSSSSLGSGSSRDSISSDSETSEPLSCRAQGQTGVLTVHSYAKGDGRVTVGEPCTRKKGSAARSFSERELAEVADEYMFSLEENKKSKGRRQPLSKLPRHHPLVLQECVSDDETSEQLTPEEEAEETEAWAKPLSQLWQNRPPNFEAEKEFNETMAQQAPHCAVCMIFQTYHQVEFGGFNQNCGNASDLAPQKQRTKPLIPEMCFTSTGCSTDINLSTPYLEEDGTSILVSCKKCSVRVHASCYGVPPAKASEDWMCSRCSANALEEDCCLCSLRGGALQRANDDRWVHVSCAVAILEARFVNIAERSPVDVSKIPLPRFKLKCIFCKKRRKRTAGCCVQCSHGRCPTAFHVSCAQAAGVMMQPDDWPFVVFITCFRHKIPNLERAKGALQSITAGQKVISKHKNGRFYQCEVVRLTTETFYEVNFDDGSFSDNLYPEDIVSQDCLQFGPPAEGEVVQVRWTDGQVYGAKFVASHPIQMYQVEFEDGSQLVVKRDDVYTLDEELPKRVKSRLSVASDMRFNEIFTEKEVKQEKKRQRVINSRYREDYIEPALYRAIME
BAZ2B inh – BAZ2B (human) inhibition. Q9UIF8. AlphaScreen BAZ2B-H3K14Ac peptide displacement. Potency, µM (highest dose often 114 µM), actives largely listed as inhibitors. actives 4.4% (n = 360,000). AID 504333; also: nearly all actives have a fitted effect of over 60% in size
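Inhibition is scored as reduced AlphaScreen emission. The BAZ2B/b-H3(5-23)K14Ac complex (50 nM each) in PBS pH 7.4, 0.01% Tween-20 meets compound (up to 110 uM) for 30 min at RT before bead addition.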
G9a block – blocks human histone lysine methyltransferase G9a | Q96KQ7 | G9a H3K9 monomethylation, AlphaScreen, 2 h | Potency, µM (doses to about 102 µM), actives largely listed as inhibitors | actives 8.8% (n = 350,000); also: nearly all actives have a fitted effect of over 75% in size
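Signal arises when biotinylated H3K9 peptide, once monomethylated, bridges streptavidin donor and antibody-captured acceptor beads. Enzyme at 20 nM was preincubated 15 min with test compounds; peptide 500 nM and SAM 20 uM then reacted for 2 h.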
PLK1 PBD inh – inhibitors of human PLK1 polo-box domain binding | P53350 | actives 2.8% (n = 360,000) | Plk1 PBD binding of FITC phosphopeptide, fluorescence polarization | Potency, µM, actives largely listed as inhibitors; also: series mostly up to about 57 µM; nearly all actives have a fitted effect of over 65% in size
Hits are given with their value; . = inactive; ? = inconclusive; / = not tested or not shown; ! = a repeat was not active; [ ] = remark or other dose. Rows were chosen to be rich in hits. Some 12% of all compounds tested hit in one or more screens of this group. Calls follow the shape of the dose curve; as a rule, active = well fitted curve in the direction sought with a large enough effect; inconclusive = small, poorly fitted or top-dose-only effect, or another doubt; inactive = no such curve, though single readings can be large; an effect the other way counts as inactive or inconclusive.

SMILES | Sfp PPTase inh | HP1b binding inh | JMJD2A Tudor | BAZ2B inh | G9a block | PLK1 PBD inh
COc1ccc(Cl)cc1NC(=O)CCn1c(=O)oc2ccccc21 | . | . | . | . | . | ?
COC(=O)c1ccc(NS(=O)(=O)NC(=O)c2cn(C)c3ccccc23)cc1 | . | . | . | ? | 79µM | .
Ic1ccccc1CNC1C2CCN(CC2)C1C(c1ccccc1)c1ccccc1 (configuration not stated) | / | / | / | / | 2µM | /
CN1C[C@H](C(=O)N[C@]2(C)O[C@@]3(O)C4CCCN4C(=O)[C@H](Cc4ccccc4)N3C2=O)C[C@@H]2c3cccc4[nH]cc(c34)C[C@H]21 (some centres not stated) | . | / | / | / | .[12.7 µM] | /
CCOC(=O)[C@]12Cc3cc(Cl)ccc3[C@H]1N(Cc1ccccc1)C(=O)c1cc(OC)ccc12 | / | / | / | / | / | 11µM
CC(C)(C)c1cc(O)ccc1O | 40µM | / | / | / | 4.5µM | /
COCc1cc(C)c(C#N)c(=S)[nH]1 | 10µM | ? | 7.9µM | ? | / | 27µM
C[C@@H](Cc1ccccc1)NCCC(c1ccccc1)c1ccccc1 | . | / | / | / | .[5.15 µM] | /
CC(C)c1ccc(-n2c(O)c(/C=N/NC(=O)c3ccncc3)c(=O)[nH]c2=O)cc1 | . | . | ? | ? | 18µM | .
Clc1ccc(C(Cl)(Cl)Cl)c(Cl)c1 | / | . | . | . | .[0.501 µM] | 11µM
CCCCCC[C@H]1C(=O)O[C@H](C)[C@H](NC(=O)c2cccc(NC=O)c2O)C(=O)O[C@@H](C)[C@@H]1OC(=O)CC(C)C | . | / | / | / | / | /
COc1ccc(CNCCc2ccc(Cl)cc2)c(OC)c1OC | . | ? | 32µM | ? | 35µM | .
CCOC(=O)c1c(-n2c(C)cc(C=C3C(=O)NC(=O)NC3=O)c2C)sc2c1CCCC2 | . | . | . | . | ? | ?
CCC[C@@H]1CC2=CC(=O)CC[C@]2(C)[C@@H]2CC[C@@]3(C)[C@H](CC[C@]3(O)CCC(=O)O)[C@H]12 | . | / | / | / | / | /
COc1ccc(CCNCc2ccccc2F)cc1OC | . | . | . | . | . | .
Cc1ccc(N=Cc2c(O)n(-c3ccc(C)cc3)c(=O)[nH]c2=O)cc1 | / | . | . | / | / | .
C=CCNC(=S)/N=C/c1c(O)[nH]c(=O)[nH]c1=O | 45µM | . | . | . | / | .
N=C1/C(=C\c2ccc(OC(=O)c3ccccc3Cl)cc2)C(=O)N=C2SC(N3CCOCC3)=NN12 | . | . | 50µM | 45µM | . | 30µM
CCOc1cc(CN2CCN(C(=O)Cc3ccccc3)CC2)ccc1OC | . | ? | 28µM | 56µM | / | .
CCN1C[C@]2(C)CC[C@H](O)[C@@]34C5C[C@@H]6[C@@H](OC)C[C@@](O)(C5[C@H]6O)[C@@H](CC23)[C@@H]14 (some centres not stated) | . | / | / | / | / | /
CC1=NN(c2ccccc2)C(=O)C1/C=C1\C(=O)NC(=O)N(c2cc(C)cc(C)c2)C1=O (configuration not stated) | . | . | . | ? | ? | .
CN(C)CCN(C)CCc1ccc(Cl)c(Cl)c1 | . | / | / | / | . | /
O=NN1CCCC1c1cccnc1 (configuration not stated) | . | / | / | / | . | /
COc1ccc(N(C)C(=O)Cn2c(=O)oc3ccccc32)c(OC)c1 | . | ? | . | . | 45µM | .
COc1ccc(CNC(=O)/C=C/c2ccc3[nH]cc(CCN(C)C)c3c2)cc1 | . | . | . | ? | 40µM! | .
SMILES | Sfp PPTase inh | HP1b binding inh | JMJD2A Tudor | BAZ2B inh | G9a block | PLK1 PBD inh
CCN1CCN(C(=O)Cc2ccc(C)cc2)CC1 | . | . | . | . | . | .
CCOC(=O)[C@]12Cc3cc(C)ccc3[C@H]1N(C)C(=O)c1cc(OC)ccc12 | / | / | / | / | / | 6.7µM
CC[C@H]1CN2CCc3cc(OC)c(OC)cc3[C@H]2C[C@@H]1C[C@@H]1NCCc2cc(OC)c(OC)cc21 | . | / | / | / | . | /
Cc1cc(C)c(-n2c(O)c(/C=N/NC(=O)c3ccncc3)c(=O)[nH]c2=O)c(C)c1 | . | . | ? | . | . | .
Clc1ccc(CCNCc2ccncc2)c(Cl)c1 | . | . | 32µM | 50µM | 4µM | .
CC(N)[C@H](O)c1ccc(O)c(O)c1 (some centres not stated) | / | / | 14µM | / | 14µM | /
COC(=O)N1CCN(C(=O)Cc2ccc(Cl)c(Cl)c2)[C@H](CN2CCCC2)C1 | . | / | / | / | / | /
C[C@H](CO)N1C[C@H](C)[C@@H](CN(C)S(=O)(=O)c2cccs2)Oc2ccc(NC(=O)Nc3ccc4c(c3)OCO4)cc2C1=O | / | . | ? | / | / | .
CC(C)c1ccc(N2C(=O)CC(=O)NC2=O)cc1 | . | . | . | . | . | .
CC(C)c1ccc(CNC(=O)c2ccc(N3CCCC3)c(NC(=O)NCc3ccccc3)c2)cc1 | / | . | . | ? | . | /
CC(C)(C)NS(=O)(=O)c1ccc(OCC(=O)N2CCN(Cc3ccccc3)CC2)cc1 | . | . | . | . | . | .
COc1cc(/C=C2\C(=O)NC(=O)N(CCc3ccc(F)cc3)C2=O)ccc1O | ? | . | . | . | 40µM | 0.75µM
COc1ccc(CN2CCN(c3ccccc3F)CC2)cc1O | . | ? | 3.2µM | ? | 10µM | .
CCN1C[C@]2(C)CC[C@H](OC)[C@@]34[C@H]1C1(OCO[C@@]15C[C@H](OC)C1C[C@]3(O)C5[C@H]1OC)[C@@H](O)[C@H]24 | . | / | / | / | / | /
COC(=O)c1cn(S(=O)(=O)c2ccccc2)c2ccccc12 | ? | . | . | . | ? | .
O=[N+]([O-])c1c(Cl)cccc1-c1c[nH]cc1Cl | . | / | / | / | ? | /
O=C1NC(=O)N(Cc2ccc(F)cc2)C(=O)/C1=C\C=C\c1ccco1 | ? | . | .[11.4 µM] | 56µM | 40µM | ?
CC(C)=CCOc1c2occc2cc2ccc(=O)oc12 | . | . | ? | . | .[2.33 µM] | 27µM
CC(C)(Cl)[N+](=O)[O-] | / | . | . | . | .[0.501 µM] | .
O=C1NC(=O)N(c2ccc3c(c2)OCO3)C(=O)/C1=C\c1ccc(N2CCCCC2)o1 | . | . | . | . | . | .
O=c1ccc2cc(O[C@H]3OC(CO)C(O)C(O)C3O)c(O)cc2o1 (some centres not stated) | . | / | / | / | .[2.33 µM] | /
COc1ccc(CN2CCN(C(=O)Cc3ccccc3)CC2)cc1Br | 89µM | ? | 25µM | ? | / | .
Cc1ccccc1N1CCN(Cc2ccc3c(c2)OCO3)CC1 | . | . | 5.6µM | ? | 7.9µM | .
Cc1cc(/C=C2\C(=O)NC(=O)N(c3ccccc3)C2=O)c(C)n1-c1ccc(C(=O)O)c(Cl)c1 | . | . | . | ? | 45µM | ?
